# The list is not random: actives were taken first. Their share in the collection is about 4%.
# Shn3 inh set2 – reduces Shn3 3'UTR luciferase signal in osteoblasts; AID 588674; inhibition, % at 12.5 µM; actives 0.52% (n = 360,000); Clone20 osteoblast Shn3 3'UTR firefly luciferase, 24 h;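 active = mean inhibition of at least 75% with every replicate also reaching 75%; inconclusive = mean inhibition at least 75% but some replicate below; inactive = mean inhibition below 75%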;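 note: 0% = median of neutral control wells and 100% = pilot-screen positive control compound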
# PAX8 inh HTS – inhibitors of PAX8 transcriptional activity in RMG-I cells. RMG-I TPO-luciferase reporter, SteadyGlo, 24 h. inhibition, % at 12.6 µM. actives 1.2% (n = 360,000);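 active = mean replicate inhibition at least 60% with every replicate also reaching 60%; inconclusive = only one of the two criteria is met; inactive = mean below 60% and not all replicates reaching 60%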;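 note: luciferase light reporting Pax8 driven TPO promoter activity; plate controls were median of neutral control wells for no effect and mitoxantrone controls for full effect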
# Mdm2 MdmX PPI – disrupts the human Mdm2-MdmX interaction. actives 3% (n = 330,000). inhibition, % at 8 µM. O15151+Q00987. SaOS-2 split-luciferase Mdm2/MdmX complementation, luminescence;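 active = inhibition of at least 50% at 8 µM in the primary screen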
# Target sequence (O15151 whole entry, looked up): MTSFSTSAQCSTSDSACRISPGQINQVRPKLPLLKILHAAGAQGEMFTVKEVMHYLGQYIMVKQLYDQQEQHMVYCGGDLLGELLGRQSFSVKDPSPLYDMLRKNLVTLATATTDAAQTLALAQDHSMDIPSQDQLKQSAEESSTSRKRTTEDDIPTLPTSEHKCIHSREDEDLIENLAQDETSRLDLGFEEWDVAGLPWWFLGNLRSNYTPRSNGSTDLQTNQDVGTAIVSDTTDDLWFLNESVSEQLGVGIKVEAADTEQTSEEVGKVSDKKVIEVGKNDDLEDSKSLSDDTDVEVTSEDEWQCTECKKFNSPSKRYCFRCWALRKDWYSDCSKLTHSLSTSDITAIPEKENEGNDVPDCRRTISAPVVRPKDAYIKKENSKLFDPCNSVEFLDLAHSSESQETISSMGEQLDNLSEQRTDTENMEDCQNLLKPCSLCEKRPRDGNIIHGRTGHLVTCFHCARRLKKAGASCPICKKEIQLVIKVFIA
# Target sequence (Q00987 whole entry, looked up): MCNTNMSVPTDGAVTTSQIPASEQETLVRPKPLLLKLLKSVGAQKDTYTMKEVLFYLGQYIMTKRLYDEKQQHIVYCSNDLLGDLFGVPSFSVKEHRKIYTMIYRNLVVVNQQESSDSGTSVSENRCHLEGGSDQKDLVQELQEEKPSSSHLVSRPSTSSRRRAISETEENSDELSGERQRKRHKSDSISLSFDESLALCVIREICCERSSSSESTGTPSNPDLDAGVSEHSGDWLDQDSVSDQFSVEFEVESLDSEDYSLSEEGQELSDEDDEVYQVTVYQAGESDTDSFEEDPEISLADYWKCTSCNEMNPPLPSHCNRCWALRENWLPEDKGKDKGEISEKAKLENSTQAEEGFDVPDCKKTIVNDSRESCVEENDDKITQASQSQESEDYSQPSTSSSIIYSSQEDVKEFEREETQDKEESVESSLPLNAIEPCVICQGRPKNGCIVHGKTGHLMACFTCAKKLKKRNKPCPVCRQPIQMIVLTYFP
# CSC inhib – cancer stem cell inhibition; cancer stem cell-like cells viability, luminescence; inhibition, % at 7.5 µM; actives 1.1% (n = 300,000); in the data active = inhibition above about 75%; inconclusive = no clear call, values can overlap the other calls; tested in HMLE shEcad cells
# Beta cell apopt – beta cell apoptosis inhibition; actives 0.8% (n = 300,000); INS-1E cytokine-induced death, ATP luminescence, 48 h; percent of positive-control rescue, neutral wells zero; protection from apoptosis, % (concentration not given with the values); AID 435005;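 active = Every replicate reaches about 75%, or at least half do and their mean reaches it too, limit read from the data; inconclusive = At least half of replicates reach the limit but their mean does not; inactive = Under half of replicates reach the limit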;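 note: 0% = cytokine-treated negative control wells and 100% = positive control rescue; higher means more ATP so stronger rescue from cytokine killing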
# Gli-Sufu block – Gli-Sufu pathway antagonism | Sufu-KO-LIGHT fibroblasts, Gli luciferase reporter luminescence | inhibition, % at 5 µM | actives 0.74% (n = 340,000) | AID 588413;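 active = inhibition above about 55%, limit read from the data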;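 note: 0% = DMSO-treated cells and 100% = wells with medium but no cells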
# Mdm2 MdmX conf – confirmation of human Mdm2/MdmX interaction inhibitors | shares compounds with Mdm2 MdmX PPI | Mdm2-MdmX binding, luminescent assay | inhibition, % at 8 µM | actives 55% (n = 10,000) | AID 489028; in the data active = inhibition above about 40%
# FLuc counter – inhibits full-length luciferase, flagging false Mdm2/MdmX hits; shares compounds with Mdm2 MdmX PPI; SaOS-2 full-length luciferase counterscreen, luminescence; inhibition, % at 8 µM; actives 77% (n = 6,200);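 active = mean inhibition at 8 µM reaching about 37%, which flags the compound as non-specific, limit read from the data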;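 note: p53-null SaOS-2 cells with luciferase driven by a doxycycline-inducible promoter; compound on cells about two nights before reading with doxycycline added after day one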
# Active calls of the source: *; ? = inconclusive; / = no result shown.
SMILES,Shn3 inh set2,PAX8 inh HTS,Mdm2 MdmX PPI,CSC inhib,Beta cell apopt,Gli-Sufu block,Mdm2 MdmX conf,FLuc counter
CCC(=C(c1ccccc1)c1ccc(OCCN(C)C)cc1)c1ccccc1,15,-8,/,/,/,/,/,/
Cc1ccc(NC(=O)c2cc3c(=O)oc4ccccc4c3s2)nc1,-3,/,63*,-2,-2,-17,-1,/
C[C@@H]1CCCCO[C@@H](CN(C)S(=O)(=O)c2ccc(Cl)cc2)[C@@H](C)CN([C@@H](C)CO)C(=O)c2cc(NS(=O)(=O)c3ccccc3)ccc2O1,/,23,/,/,/,/,/,/
CC(=O)NC(c1ccccc1)c1cc(Cl)c2cccnc2c1O (stereo unspecified),69,85*,77*,104*,98*,27,64*,15
O=C(CCCl)Nc1nc2c(s1)CCc1ccccc1-2,58,43,68*,47,18,1,62*,25
CC[C@H](C)[C@@H]1NC(=O)[C@H]([C@@H](C)CC)NC(=O)[C@@H](CC(C)C)NC(=O)[C@H](Cc2ccccc2)NC(=O)[C@H](Cc2ccccc2)NC(=O)[C@@H]2CCCN2C(=O)[C@@H]2CCCN2C(=O)[C@H](C(C)C)NC(=O)[C@H](CC(C)C)NC1=O,30,16,52*,/,5,-8,12,/
CCOC(=O)c1ccc2[nH]c3c(c2c1)CCCC3,-130,-106,-34,0,0,-43,/,/
Cc1ccc(-c2cc(C(F)F)n3ncc(C(=O)N4CCc5ccccc54)c3n2)cc1,3,25,61*,67,14,30,64*,57*
COc1ccc(CN(CCC(c2ccco2)C(C)C)C(C)=O)cc1OC (stereo unspecified),13,-7,-23,6,8,2,/,/
Cc1[nH]nc(-c2ccc(OCc3cnn(-c4ccccc4)c3)cc2O)c1Oc1ccc(F)cc1,52,/,39,5,5,7,/,/
COc1ccc(/C=N\NC(=O)c2sccc2C)cc1Cn1nc(C)cc1C,-14,-15,59*,9,-6,42,64*,73*
C1CCC(C(CC2CCCCN2)C2CCCCC2)CC1 (stereo unspecified),?,-4,100*,99*,90*,1,99*,24
CC(C)CC#Cc1ccc([C@H]2[C@H]3CN(S(=O)(=O)c4ccc(F)cc4)CCCCN3[C@H]2CO)cc1,/,11,/,/,/,/,/,/
C[C@H](NC(=O)[C@@H]1[C@@H](CO)[C@@H]2Cn3c(ccc(-c4ccccc4F)c3=O)[C@H]1N2)c1ccccc1,/,14,/,/,/,/,/,/
CCCc1cc(=O)[nH]c(SCC(=O)c2c(N)n(C3CC3)c(=O)[nH]c2=O)n1,4,29,96*,/,1,5,14,/
CCNC(=O)C[C@@H]1CC[C@@H]2[C@H](COC[C@@H](O)CN2C(=O)C2CCCC2)O1,/,7,/,/,/,/,/,/
Cc1cccc(C=Nc2ccccc2C(N)=O)c1,-22,/,42,-1,8,43,/,/
Cc1cc(C(C)(C)CC(C)(C)C)ccc1OCCOCC[N+](C)(C)Cc1ccccc1,88*,72*,100*,118*,100*,65*,96*,54*
Cc1ccc(/C=N/NC(=O)c2nnn(-c3nonc3N)c2CNc2ccccc2)cc1,18,-22,6,-5,0,-16,/,/
C=CCn1cnc2c(c1=O)c1nc3ccccc3nc1n2/N=C/c1cccc(OC)c1OC,-13,/,59*,33,2,12,31,/
Cc1ccc(NC(=O)c2ccccc2NS(=O)(=O)c2ccc(F)cc2)cc1S(=O)(=O)N1CCCCC1,71,17,89*,51,36,43,91*,28
Oc1c(I)cc(Cl)c2cccnc12,-7,79*,92*,84*,7,-3,58*,51*
CCOc1ccc(OCc2cccc(C(=O)N3CCCC3)c2)cc1,-31,/,11,-12,3,-68,/,/
COc1ccc2c(-c3ccc(OCCN4CCCCC4)cc3)c(-c3ccccc3OC)sc2c1,-1,/,63*,/,/,0,16,/
Oc1ccccc1Nc1nc(NCc2ccccc2)c2ccccc2n1,89*,49,83*,103*,11,32,33,/
C[C@H]1CCCCO[C@@H](CN(C)Cc2ccc3c(c2)OCO3)[C@@H](C)CN([C@@H](C)CO)C(=O)c2cc(NC(=O)CCC(F)(F)F)ccc2O1,/,1,/,/,/,/,/,/

# Screens as filed in PubChem.
